# Compound activity deposited in PubChem by several laboratories.
# HSF1 inh – HSF1 inhibitors in luciferase reporter cells, primary screen, cell-based, NIH3T3, luminescence; NIH3T3-HGL HSE-luciferase, MG132-induced, luminescence 8 h; active compounds read low; activity change, negative = inhibition, % at 7.5 µM (by protocol); 300,000 compounds, 0.77% hits;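 active means more than half of replicate wells show activity change below -50%, luminescence cut by over half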;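 further: luciferase reports HSF-1 transcriptional activity via heat shock element; 0% = median of DMSO wells and -100% = zero luminescence signal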
# ARNT TACC3 PPI – disruptors of ARNT/TACC3 protein interaction, primary screen, biochemical, AlphaScreen, single concentration | Transforming acidic coiled-coil-containing protein 3 (Homo sapiens), Q9Y6A5 | AlphaScreen His-ARNT PAS-B/GST-TACC3 binding, luminescence; TACC3 fragment carries E629A point mutation | inhibition, % at 9.99 µM | 390,000 compounds, 0.66% hits | AID 623870, 2012;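 active means mean inhibition of replicates at least 50% and at least half of replicates each reaching 50%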;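 further: 0% = complete ARNT plus TACC3 wells and 100% = ARNT alone without TACC3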
# HIF activator – HIF pathway transcriptional activators, primary screen, cell-based, U2OS HRE-luciferase, luminescence; 300,000 compounds, 0.32% hits; activation, % at 7.5 µM (by protocol); U2OS HRE-luciferase reporter; normalized: DMSO 0%, desferrioxamine 100%;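 active means mean activation of at least 10% of the iron chelator positive control signal, with at least half of replicates also reaching 10%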
# HSF-1 act – HSF-1 activators, primary screen, NIH3T3-HGL cells, MG132 stress, luminescence, single point. NIH3T3-HGL HSF-1 luciferase reporter, 8 h; 100% = twice DMSO control signal. activation, % at 9 µM. 300,000 compounds, 1.7% hits;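 active means mean replicate activation of at least 50% with a set share of replicates each reaching 50%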;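 further: 0% = median of the neutral control wells and 100% = twice that signal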
# HSP90 inh – HSP90 inhibitors, primary screen, cell lysate, luminescence. Heat shock protein HSP 90 (rabbit reticulocyte lysate; luciferase refolding). Rabbit reticulocyte lysate, luciferase refolding luminescence, 3 h. inhibition, % at 5.6 µM. 290,000 compounds, 0.91% hits. AID 1789, 2009;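 active means inhibition above the screen-wide mean plus 3 SD, computed separately per campaign, cut at about 16% in these data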;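 further: 0% = DMSO wells and 100% = 60 µM geldanamycin wells; inhibitors lower the luminescence because luciferase stays unfolded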
# HSP90 confirm – HSP90 inhibitors, confirmation, cell lysate, luminescence; shares compounds with HSP90 inh; rabbit reticulocyte lysate, luciferase refolding luminescence, 3 h; inhibition, % at 5.9 µM; 2,300 compounds, 64% hits; AID 1846, 2009; in the data active means inhibition above about 18%;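 further: 0% = vehicle wells and 100% = reference inhibitor wells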
# FLuc counter – firefly luciferase inhibitors, HSP90 counter-screen, confirmation, artefact control for HSP90 inhibitor project, biochemical, luminescence, triplicate; AID 1847, 2009; shares compounds with HSP90 inh; 2,300 compounds, 48% hits; inhibition, % at 5.9 µM; purified native firefly luciferase;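 active means inhibition above the mean inhibition of all tested sample wells plus 3 SD, cut at about 10% in these data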;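 further: 0% = DMSO with luciferase and 100% = wells lacking luciferase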
# Target sequence (P08659 whole entry, looked up): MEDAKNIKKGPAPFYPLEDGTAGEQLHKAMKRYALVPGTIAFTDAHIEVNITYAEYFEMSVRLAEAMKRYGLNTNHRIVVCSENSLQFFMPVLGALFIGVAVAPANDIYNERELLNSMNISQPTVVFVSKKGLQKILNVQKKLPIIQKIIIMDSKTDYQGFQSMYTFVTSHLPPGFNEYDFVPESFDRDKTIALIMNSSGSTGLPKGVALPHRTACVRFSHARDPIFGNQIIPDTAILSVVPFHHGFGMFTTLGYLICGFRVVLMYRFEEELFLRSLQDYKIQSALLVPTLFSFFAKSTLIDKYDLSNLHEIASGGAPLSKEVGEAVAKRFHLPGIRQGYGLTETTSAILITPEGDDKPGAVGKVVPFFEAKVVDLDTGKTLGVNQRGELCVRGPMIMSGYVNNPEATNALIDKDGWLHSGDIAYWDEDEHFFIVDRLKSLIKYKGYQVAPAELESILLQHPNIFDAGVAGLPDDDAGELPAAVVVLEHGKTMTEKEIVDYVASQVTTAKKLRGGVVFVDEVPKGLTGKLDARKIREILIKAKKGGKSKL
# * hit, by the source's call; . = no result given. Shown are actives, neighbours in structure and some others; about 3.1% of the full set was active somewhere.
SMILES,HSF1 inh,ARNT TACC3 PPI,HIF activator,HSF-1 act,HSP90 inh,HSP90 confirm,FLuc counter
O=C(C[C@@H]1CC[C@H]2[C@@H](COC[C@H](O)CN2C(=O)c2ccncc2)O1)NC1Cc2ccccc2C1,.,-9.6,.,.,.,.,.
O=C(NC(=O)c1ccccc1)Nc1ccccc1,27.3,-4.6,3.1,46.1,63.5*,59.5*,47.2*
CC(=O)c1ccc(N=Nc2c(C)[nH]n(-c3ccccc3)c2=O)cc1,-5.9,-0.8,-0.5,9.0,35.4*,59.5*,-10.1
Cc1ccn2cc(-c3cnoc3C)nc2c1,2.0,-27.9,1.5,16.4,5.4,.,.
CN(Cc1ccco1)Cc1ccc(O)c2ncccc12,.,2.0,.,.,.,.,.
O=[N+]([O-])c1ccc2nc(C(O)C(O)c3nc4ccc([N+](=O)[O-])cc4[nH]3)[nH]c2c1 (stereo not drawn),3.3,6.0,2.6,12.1,3.8,.,.
CCOc1ccc(-c2cc(C(=O)N/N=C(\C)c3cccnc3)c3ccccc3n2)cc1,8.5,-8.7,2.5,1.2,28.3*,3.3,-23.1
Cc1cccc(S(=O)(=O)N2CCCCN3[C@H](C2)[C@@H](c2ccc(C#C[C@@H](C)O)cc2)[C@@H]3CO)c1,.,0.9,.,.,.,.,.
COc1ccc(-c2nc3ccccc3[nH]2)cc1,-1.7,0.7,-0.1,3.5,19.9*,46.7*,32.8*
CCOc1ccc(OCc2ccc(C(=O)N3CCc4ccccc4C3)o2)cc1,7.8,-5.6,1.5,14.9,24.3*,32.6*,-18.2
Cc1oc(-c2ccc3c(c2)OCCO3)cc1C(=O)NC(Cc1ccccc1)C(=O)O (stereo not drawn),5.7,-0.8,0.9,-15.2,39.3*,65.4*,18.3*
O=C(CSc1nc2ncccc2[nH]1)c1ccc(F)cc1,10.4,2.4,1.5,-3.7,5.2,.,.
CCOC(=O)NC1Cc2ccccc2C1Sc1ccccn1 (stereo not drawn),3.9,10.4,-0.3,-2.7,43.6*,-6.3,-12.8
Cc1ccc(S(=O)(=O)Nc2ccc3c(c2)C(=O)N([C@@H](C)CO)C[C@H](C)[C@@H](CN(C)C(=O)Nc2c(C)noc2C)O3)cc1,.,-4.2,.,.,.,.,.
COc1ccc(NC(=O)N(C)C[C@H]2OCCCC[C@@H](C)Oc3ccc(NS(=O)(=O)c4c(C)noc4C)cc3C(=O)N([C@@H](C)CO)C[C@H]2C)cc1,.,-0.9,.,.,.,.,.
CC(=O)N/N=C/c1cc(C)n(-c2ccc(Br)cc2)c1C,-2.2,-2.0,-1.1,28.4,2.8,.,.
COc1ccc(NC(=S)NNC(=O)Cn2nc([N+](=O)[O-])cc2C)cc1,2.8,-3.6,0.2,15.3,40.7*,4.4,1.0
CCOc1ccc(OCc2ccc(C(=O)Nc3cccnc3)o2)cc1,9.2,26.1,2.4,22.4,27.9*,31.6*,-22.5
CCOC(=O)N1N=C(c2ccccc2)CC1(O)C(F)(F)F (stereo not drawn),9.4,5.2,3.3,29.3,-1.2,.,.
O=C(O)c1ccc(NNC(=S)Nc2cc(C(F)(F)F)ccc2Cl)cc1,-1.6,-1.4,0.3,7.3,60.7*,53.5*,53.5*
CC(C)NC(=O)Nc1ccc2c(c1)C(=O)N([C@@H](C)CO)C[C@@H](C)[C@@H](CN(C)CC1CCCCC1)OCCCC[C@H](C)O2,.,1.7,.,.,.,.,.
Cc1noc(C)c1S(=O)(=O)N(C)C[C@H]1Oc2ccc(NS(=O)(=O)c3cccs3)cc2C(=O)N([C@@H](C)CO)C[C@H]1C,.,-4.2,.,.,.,.,.
Cc1ccc(NC(=S)c2nc3ccccc3s2)cc1,-64.6*,-2.8,-1.3,-69.9,23.1*,42.1*,26.2*
O=C(NCCCn1ccnc1)C(=O)NCC(c1cccnc1)N1CCN(c2ccccc2)CC1 (stereo not drawn),-6.0,37.1,0.1,-24.2,1.3,.,.
Cc1noc(C)c1S(=O)(=O)Nc1ccc2c(c1)C(=O)N([C@H](C)CO)C[C@H](C)[C@@H](CN(C)C(=O)Nc1ccc(C(F)(F)F)cc1)OCCCC[C@H](C)O2,.,7.1,.,.,.,.,.
